Screens deposited in PubChem by National Center for Advancing Translational Sciences (NCATS).
AmpC detergent = AmpC beta-lactamase inhibition with detergent present; hit rate 0.041% among 370,000; Potency, µM (top dose mostly 114 µM), for the others: at the top dose activity change, negative = inhibition, actives largely listed as inhibitors; AID 485294; P00811; AmpC hydrolysis of nitrocefin, absorbance 480 nm, 0.01% Triton;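 also: 0% = no-compound wells and -100% = no-enzyme wells; nearly all actives have a fitted effect of over 25% in size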
Target sequence (P00811 whole entry, looked up): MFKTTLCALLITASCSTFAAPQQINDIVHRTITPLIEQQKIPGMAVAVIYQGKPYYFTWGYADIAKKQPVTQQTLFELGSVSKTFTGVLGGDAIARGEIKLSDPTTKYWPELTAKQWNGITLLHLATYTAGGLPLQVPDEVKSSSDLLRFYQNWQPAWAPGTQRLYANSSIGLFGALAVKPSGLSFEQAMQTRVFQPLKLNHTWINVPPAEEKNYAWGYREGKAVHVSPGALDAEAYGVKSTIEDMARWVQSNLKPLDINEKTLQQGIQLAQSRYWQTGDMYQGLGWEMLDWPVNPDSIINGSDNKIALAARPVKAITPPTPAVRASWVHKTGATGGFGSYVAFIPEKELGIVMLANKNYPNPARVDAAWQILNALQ
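20 mM phosphate pH 7.0 + 0.01% (detergent screen) or 0.0001% Triton X-100; 5.3 nM AmpC reagent; cpd preinc 15 min RT; nitrocefin (800 uM stock) to start; A480 q20 s × 4 min; Activity was normalised to no-enzyme and no-compound control wells.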
AMA1-RON2 inh = inhibitors of Plasmodium falciparum AMA1-RON2 interaction; AlphaScreen AMA1-biotinylated RON2 peptide binding; Potency, µM (series often up to 58.2 µM), without a hit: at the top dose activity change, negative = inhibition, usual class: inhibitors; hit rate 0.2% among 360,000;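 also: 0% = vehicle wells and -100% = peptide control; nearly all actives have a fitted effect of over 45% in size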
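AMA1 (3D7) with his tag at 25 nM final met compounds first, then biotinylated RON2 peptide at 25 nM; detection used donor plus acceptor beads, 10 µg/mL apiece, read by AlphaScreen after 30 min at room temperature.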
AmpC no deterg = blocks E. coli AmpC beta-lactamase in detergent-free assay; P00811; AmpC nitrocefin hydrolysis, absorbance 480 nm, 0.0001% Triton; Potency, µM (series often up to 57.1 µM), for the others: at the highest dose activity change, negative = inhibition, usual class: inhibitors; hit rate 0.52% among 330,000;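 also: plate controls were no compound for no effect and no enzyme for full effect; nearly all actives have a fitted effect of over 20% in size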
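20 mM phosphate pH 7.0 + 0.01% (detergent screen) or 0.0001% Triton X-100; 5.3 nM AmpC reagent; cpd preinc 15 min RT; nitrocefin (800 uM stock) to start; A480 q20 s × 4 min; Activity was normalised to no-enzyme and no-compound control wells.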
Giardia FBPA inh-1 = blocks Giardia fructose-bisphosphate aldolase activity; A8B2U2; purified Giardia FBPA; Potency, µM (doses to about 59.6 µM), inactives show at the highest dose activity, negative = inhibition, actives largely listed as inhibitors; hit rate 0.71% among 290,000; also: nearly all actives have a fitted effect of over 55% in size
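40 nM FBPA preincubated 10 min at RT with compound (up to 57.5 uM final), then substrate plus GAPDH/TPI/NAD/arsenate coupling and diaphorase/resazurin added. Fluorescence read after 20 min at RT, 525/598 nm.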
Giardia growth = Giardia lamblia growth inhibition | hit rate 5% among 1,500 | AID 2785 | Giardia lamblia trophozoite growth inhibition | shares compounds with Giardia FBPA inh-1 | Potency, µM (doses to about 57.5 µM), without a hit: top-dose activity change, negative = inhibition, usual class: inhibitors;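 also: trophozoites exposed to compound for 48 h at 37 °C; nearly all actives have a fitted effect of over 70% in size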
Mammal cell tox = mammalian cytotoxicity of Giardia aldolase inhibitor hits | shares compounds with Giardia FBPA inh-1 | mammalian cell viability counter-screen, qHTS | Potency, µM (titrated, usually from 57.5 µM), inactives show at the highest dose viability change, negative = toxicity, usual class: inhibitors | hit rate 4% among 1,500;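 also: Chinese hamster ovary cells used as mammalian cytotoxicity surrogate; viability measured as cellular ATP by luminescence; compound exposure lasted 48 h before reading; nearly all actives have a fitted effect of over 60% in size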
Giardia FBPA inh-2 = confirmation of Giardia fructose-bisphosphate aldolase inhibitors | hit rate 5% among 1,500 | AID 2787 | Potency, µM (top dose mostly 57.5 µM), for the others: at the top dose activity change, negative = inhibition, most hits filed as inhibitors | purified Giardia aldolase enzyme activity, qHTS | shares compounds with Giardia FBPA inh-1; also: nearly all actives have a fitted effect of over 45% in size
Rabbit aldolase = selectivity test for Giardia aldolase inhibitors: rabbit aldolase; AID 2794; Potency, µM (series often up to 57.5 µM), for inactives: top-dose activity, negative = inhibition, usual class: inhibitors; Rabbit muscle FBPA enzyme inhibition, selectivity counter-screen; hit rate 4% among 1,500; shares compounds with Giardia FBPA inh-1; also: nearly all actives have a fitted effect of over 60% in size
Target sequence (P00883 whole entry, looked up): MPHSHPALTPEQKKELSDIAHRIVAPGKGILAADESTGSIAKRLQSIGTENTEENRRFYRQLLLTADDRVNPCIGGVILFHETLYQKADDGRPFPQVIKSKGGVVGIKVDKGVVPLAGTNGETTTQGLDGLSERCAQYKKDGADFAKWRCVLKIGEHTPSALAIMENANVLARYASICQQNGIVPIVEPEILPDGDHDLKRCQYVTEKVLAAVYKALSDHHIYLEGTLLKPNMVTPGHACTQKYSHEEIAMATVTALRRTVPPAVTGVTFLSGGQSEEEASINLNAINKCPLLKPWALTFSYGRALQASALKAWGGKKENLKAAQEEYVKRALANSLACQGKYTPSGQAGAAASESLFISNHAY
GAPDH counter = counter-screen for Giardia aldolase inhibitors: GAPDH coupling enzyme | hit rate 6% among 1,500 | Potency, µM (doses to about 57.5 µM), inactives show at the highest dose activity change, negative = inhibition, hits mostly inhibitors | GAPDH coupling enzyme counterscreen, biochemical, qHTS | shares compounds with Giardia FBPA inh-1; also: nearly all actives have a fitted effect of over 55% in size
Starred values were filed as active, the others as inactive; ! = not active in a repeat; [ ] = another dose, or the depositor's remark. The list is not random: actives were taken first. Their share in the collection is about 1.1%. Calls follow the shape of the dose curve; as a rule, active = well fitted curve in the direction sought with a large enough effect; inconclusive = small, poorly fitted or top-dose-only effect, or another doubt; inactive = no such curve, though single readings can be large; an effect the other way counts as inactive or inconclusive. Unless noted, % is scaled to controls: 0 for no effect and ±100 for the full control effect; potency is read from the fitted curve at half-maximal effect.

`Nc1cccnc1Sc1cccc(Cl)c1` gave AmpC detergent -2%, AMA1-RON2 inh 74%, AmpC no deterg -41%, Giardia FBPA inh-1 1µM*, Giardia growth 9%[38.3 µM], Mammal cell tox -11%, Giardia FBPA inh-2 -6%, Rabbit aldolase -3% and GAPDH counter -6%.
N#CCCN1CCN(S(=O)(=O)c2ccc(S(=O)(=O)N3CCOCC3)cc2)CC1 was read as AmpC detergent inconclusive, AMA1-RON2 inh 7%, AmpC no deterg -9% and Giardia FBPA inh-1 3%.
Screening N#Cc1c2ccc(OCC(N)=O)cc2n2ccccc12 returned AmpC detergent 0%, AMA1-RON2 inh -3%, AmpC no deterg 2% and Giardia FBPA inh-1 inconclusive.
For Cc1cc(NC(=O)CN(C)CCOc2ccccc2)ccc1Br the results were AmpC detergent -4%, AMA1-RON2 inh inconclusive, AmpC no deterg 83%, Giardia FBPA inh-1 16µM*, Giardia growth inconclusive, Mammal cell tox 13%, Giardia FBPA inh-2 -9%, Rabbit aldolase 5% and GAPDH counter -4%.
CC(=O)Nc1ccc(S(=O)(=O)Nc2cc(-c3cn4ccccc4n3)ccc2C)cc1 was read as AmpC detergent 16%.
`COc1ccccc1OCC#CCN1CCOCC1` gave AmpC detergent 1%, AMA1-RON2 inh -23%, AmpC no deterg -12%[2.29 µM], Giardia FBPA inh-1 11µM*, Giardia growth 5%[10.4 µM], Mammal cell tox 0%, Giardia FBPA inh-2 1%, Rabbit aldolase 2% and GAPDH counter 14%.
`COc1ccc(NC(C)=O)cc1NC(C)c1nc2sc(C)c(C)c2c(=O)[nH]1` (centres undefined) gave AmpC detergent -1%, AMA1-RON2 inh 5%, AmpC no deterg 7%, Giardia FBPA inh-1 8.9µM*, Giardia growth -3%[10.4 µM], Mammal cell tox -2%, Giardia FBPA inh-2 inconclusive, Rabbit aldolase inconclusive and GAPDH counter inconclusive.
For Cc1ccc(C(=O)CSc2ncn[nH]2)cc1 the results were AmpC detergent inconclusive, AMA1-RON2 inh -12%, AmpC no deterg -27%, Giardia FBPA inh-1 28µM*, Giardia growth 6%[10.4 µM], Mammal cell tox -7%, Giardia FBPA inh-2 -1%, Rabbit aldolase 2% and GAPDH counter 0%.
Screening O=C(Nc1ccc(N2CCOCC2)c(Cl)c1)c1ccc(Cl)cc1 returned AmpC detergent 13%, AMA1-RON2 inh 1%, AmpC no deterg -39%, Giardia FBPA inh-1 16µM*, Giardia growth inconclusive, Mammal cell tox -1%, Giardia FBPA inh-2 inconclusive, Rabbit aldolase inconclusive and GAPDH counter inconclusive.
`O=C(/C=C/c1ccc(Cl)c([N+](=O)[O-])c1)Nc1cccc(NC(=O)c2ccco2)c1` gave AmpC detergent 0%, AMA1-RON2 inh -9%, AmpC no deterg -29% and Giardia FBPA inh-1 -5%.
`O=C1NC(=O)C(c2ccccc2[N+](=O)[O-])=C1Nc1ccc(O)c(Cl)c1` gave AmpC detergent -8%, AMA1-RON2 inh -20%, AmpC no deterg -42%, Giardia FBPA inh-1 25µM*!, Giardia growth -16%, Mammal cell tox -4%, Giardia FBPA inh-2 inconclusive, Rabbit aldolase inconclusive and GAPDH counter -19%.
`CCNC(=O)C1CCCN1C(=O)C(CCCN=C(N)N)NC(=O)C(CC(C)C)NC(=O)C(Cc1cn(Cc2ccccc2)cn1)NC(=O)C(Cc1ccc(O)cc1)NC(=O)C(CO)NC(=O)C(Cc1c[nH]c2ccccc12)NC(=O)C(Cc1cnc[nH]1)NC(=O)C1CCC(=O)N1` (centres undefined) gave AmpC detergent inconclusive, AMA1-RON2 inh 38%, AmpC no deterg 315%, Giardia FBPA inh-1 10µM*, Giardia growth 16%[38.3 µM], Mammal cell tox 2%, Giardia FBPA inh-2 -4%, Rabbit aldolase 13% and GAPDH counter 0%.
Screening CS(=O)(=O)N1CCN(c2ccccc2NC(=O)C(c2ccccc2)c2ccccc2)CC1 returned AmpC detergent -2%, AMA1-RON2 inh -2%, AmpC no deterg 5% and Giardia FBPA inh-1 1%.
CCOc1ccc(N=Nc2ccc(O)c3ncccc23)cc1 was read as AmpC detergent -6%, AMA1-RON2 inh 94%, AmpC no deterg -24%, Giardia FBPA inh-1 -8%, Giardia growth 17%[38.3 µM], Mammal cell tox -25%, Giardia FBPA inh-2 inconclusive, Rabbit aldolase -8% and GAPDH counter -22%.
CCN(CC(=O)NCc1ccc(Cl)cc1)C(=O)COc1cccc(Cl)c1 was read as AmpC detergent 4%, AMA1-RON2 inh 0% and AmpC no deterg 2%.
For Cc1cccc(N=Nc2ccc(O)c3ncccc23)c1 the results were AmpC detergent -8%, AMA1-RON2 inh inconclusive, AmpC no deterg -32%, Giardia FBPA inh-2 -20%, Rabbit aldolase -18% and GAPDH counter -13%.
COc1ccc(CN(C)CC(=O)Nc2sc3c(c2C#N)CCC3)c(OC)c1 was read as AmpC detergent 1%, AMA1-RON2 inh 23%, AmpC no deterg -5%, Giardia FBPA inh-1 18µM*, Giardia growth 17%[10.4 µM], Mammal cell tox 3%, Giardia FBPA inh-2 2%, Rabbit aldolase 11% and GAPDH counter -6%.
`Cc1ccc(Nc2nc(NCCO)c3ccccc3n2)cc1C` gave AmpC detergent -18%, AMA1-RON2 inh -21%, AmpC no deterg -24%, Giardia FBPA inh-1 25µM*, Giardia growth 4%[10.4 µM], Mammal cell tox inconclusive, Giardia FBPA inh-2 -2%, Rabbit aldolase 4% and GAPDH counter -16%.
Screening CC(C)n1c(=S)[nH]c2c1c(=O)[nH]c(=O)n2C returned AmpC detergent 0%, AMA1-RON2 inh -11%, AmpC no deterg -2%, Giardia FBPA inh-1 16µM*, Giardia growth -7%[10.4 µM], Mammal cell tox -6%, Giardia FBPA inh-2 -3%, Rabbit aldolase -18% and GAPDH counter 6%.
For CC1CN(CCOc2ccc(Cl)c(Cl)c2)CC(C)O1 (centres undefined) the results were AmpC detergent -15%, AMA1-RON2 inh inconclusive, AmpC no deterg 45% and Giardia FBPA inh-1 -23%.
Screening CCCCCCNC(=O)N[C@H](Cc1ccc(O)cc1)C(=O)NCCC[C@H]1CN2C(=NC[C@H]2CCC)N1CC1CCC1 returned AmpC detergent 8%, AmpC no deterg 66%, Giardia FBPA inh-1 16µM*, Giardia growth -18%, Mammal cell tox 5%, Giardia FBPA inh-2 -1%, Rabbit aldolase -2% and GAPDH counter 4%.
`CCOC(=O)C1(C)CCN1C(=O)c1ccc(OC)c(F)c1` (centres undefined) gave AMA1-RON2 inh 4%.
CCCCCC(=O)/C=C/C=C\C/C=C\C/C=C\CCCC(=O)O was read as Giardia FBPA inh-1 2%.
`Cc1ncc(CO)c(/C=N/NC(=O)c2ccc(Br)cc2)c1O` gave AmpC detergent -21%, AmpC no deterg -41% and Giardia FBPA inh-1 -21%.
Screening CCN(CC)C(=O)C1=C(C)N(CCCOC)C(=O)C(CC(=O)NC2CCCCC2)C1 (centres undefined) returned AMA1-RON2 inh 5%.
For O=C(O)c1ccc(/C=N/Nc2ccc(Cl)nn2)cc1 the results were AmpC detergent -3%, AMA1-RON2 inh 11%, AmpC no deterg -5%, Giardia FBPA inh-1 25µM*, Giardia growth inconclusive, Mammal cell tox 4%, Giardia FBPA inh-2 -15%, Rabbit aldolase -15% and GAPDH counter inconclusive.
